# This is a sample that favours compounds with a hit; in the whole collection about 2.6% have one here.
# Cruzain inh noDet – qHTS Assay for Promiscuous and Specific Inhibitors of Cruzain (without detergent). Cruzipain (Trypanosoma cruzi), P25779. purified cruzain, Z-FR-AMC fluorescence, no detergent. Potency, µM, for the others: max response, negative = inhibition, hits mostly inhibitors. 200,000 compounds, 2.3% hits;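 note: plate controls were enzyme without inhibitor for no effect and buffer without enzyme for full effect; nearly all actives have a fitted effect of over 40% in size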
# Target sequence (P25779 123-467 limits assumed): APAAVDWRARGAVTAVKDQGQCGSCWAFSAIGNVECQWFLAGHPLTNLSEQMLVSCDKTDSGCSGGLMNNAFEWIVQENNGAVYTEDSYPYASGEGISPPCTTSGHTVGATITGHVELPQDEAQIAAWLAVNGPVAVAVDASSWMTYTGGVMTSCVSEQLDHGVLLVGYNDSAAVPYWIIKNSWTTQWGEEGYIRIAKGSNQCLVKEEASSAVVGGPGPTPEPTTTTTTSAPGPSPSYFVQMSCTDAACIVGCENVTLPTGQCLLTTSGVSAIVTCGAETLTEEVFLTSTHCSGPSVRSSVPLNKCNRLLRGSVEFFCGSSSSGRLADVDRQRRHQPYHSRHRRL
#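 Detergent-free condition (0.00005% Triton X-100) in acetate buffer pH 5.5 with DTT. 1.5 nM enzyme and compound were pre-mixed 15 min, then 2 uM Z-FR-AMC substrate added; reaction progress from fluorescence change between first and third reads (60 s).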
# Cruzain Triton – qHTS Assay for Promiscuous and Specific Inhibitors of Cruzain (with detergent). purified cruzain, Z-FR-AMC fluorescence, 0.01% Triton. Potency, µM, inactives show max response, negative = inhibition, actives largely listed as inhibitors. 200,000 compounds, 0.43% hits. AID 1478, 2009;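 note: plate controls were neutral wells for no effect and buffer without enzyme for full effect; nearly all actives have a fitted effect of over 40% in size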
#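 In this qHTS format, compounds are incubated with 1.5 nM cruzain for 15 min at room temperature before 2 uM Z-FR-AMC is added. Release of AMC is followed at 360/450 nm, and progress is taken as the 60 s fluorescence difference.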
# The depositor's hits bear a star; ? = inconclusive; ! = not active in a repeat. Calls come from the whole dose curve; as a rule, active = well fitted curve in the direction sought with a large enough effect; inconclusive = small, poorly fitted or top-dose-only effect, or another doubt; inactive = no such curve, though single readings can be large; an effect the other way counts as inactive or inconclusive. Potency is the fitted concentration of half-maximal effect.
SMILES,Cruzain inh noDet,Cruzain Triton
O=C(Nc1cccc(S(=O)(=O)Nc2ccccc2Cl)c1)c1ccc(N2CCCC2)c([N+](=O)[O-])c1,10µM*,-1%
O=C(Nc1ccccc1N1CCCC1)c1ccc(Br)o1,-6%,-4%
Cc1ccccc1NC(=O)COC(=O)c1ccc(CSc2ccc(Cl)cc2)cc1,10µM*,3%
COc1ccccc1CNC(=O)Cn1nc(C)n2cccc2c1=O,?,-6%
Cc1ccc(-n2cc(C(=O)Oc3ccc(F)cc3)c3ccccc3c2=O)cc1,-30%,-6%
COc1ccc(-c2onc(C)c2C)cc1S(=O)(=O)Nc1ccc(OC(F)(F)F)cc1,-3%,-9%
Cc1ccc(-c2nc(-c3nccc4ccccc34)oc2-c2ccccc2)cc1,-4%,0%
N=C(N)SCc1nc2ccccc2c(=O)n1-c1ccccc1,25µM*!,-3%
O=C(COc1ccc2c(C(F)(F)F)cc(=O)oc2c1)NCc1cccs1,-15%,-1%
COc1cccc(NC(=O)c2sc3nc(C)c(C(=O)Nc4ccc(C)cc4C)c(-c4ccc(C)o4)c3c2N)c1,-7%,-3%
Cc1n[nH]c(=S)n1/N=C/c1ccc(OCc2ccc(Cl)cc2Cl)cc1,-14%,-2%
COC(=O)CSc1nnc(NC(=O)/C=C\c2ccc3c(c2)OCO3)s1,-12%,2%
COc1ccccc1NC(=O)C1CCN(S(=O)(=O)c2ccc3[nH]c4c(c3c2)CCCCC4)CC1,20µM*,-3%
Fc1ccc(-c2ccc(CNCCSc3nnnn3-c3ccccc3)o2)cc1,-10%,1%
O=C(Nc1ccccc1N1CCN(c2ccccc2)CC1)C12CC3CC(CC(C3)C1)C2,25µM*,5%
Cc1ccc(N2CCN(C(=O)c3cn(C)c4ccc(S(=O)(=O)N5CCCC5)cc4c3=O)CC2C)cc1 (configuration not stated),?,-4%
O=C(Nc1nc2ccc(F)cc2s1)C1CCN(S(=O)(=O)c2cc([N+](=O)[O-])ccc2Cl)CC1,10µM*,-8%
CC(=O)c1ccc(N2CCN(c3ncnc4onc(-c5ccc(Cl)cc5)c34)CC2)cc1,3.2µM*,-16%
COc1cccc2c1Oc1ncccc1N(c1ccc(C(=O)NCc3cccc(C)c3)s1)C2,-16%,-4%
Cc1ccc(Nc2nc(-c3sc(NC(=O)c4ccc([N+](=O)[O-])cc4)nc3C)cs2)cc1,7.9µM*,0%
Brc1ccc(-c2ccc(/C=N/Nc3nc4ccccc4[nH]3)o2)cc1,7.9µM*,?
CCSc1nc2c([nH]c3ccccc32)c(=O)n1C,13µM*,4%
CCCCC/C=C\C[C@@H](O)/C=C/C=C\CCC(=O)O,-1%,3%
CCOC(=O)c1ccc(NC(=O)CSc2ncc(S(=O)(=O)c3ccc(C)c(Cl)c3)c(=O)[nH]2)cc1,?,28µM*
COc1ccc2c(C)c(CC(=O)NCc3ccccc3Cl)c(=O)oc2c1OC,-15%,-3%
SMILES,Cruzain inh noDet,Cruzain Triton
CCC1CCCCN1S(=O)(=O)c1cc(C(=O)Nc2ccc(C)c(F)c2)ccc1F (configuration not stated),-18%,-1%
Cc1cccc(OCC(=O)NCCc2nc3ccccc3[nH]2)c1C,3%,4µM*
CCOC(=O)c1cc(-c2ccccc2)sc1NC(=O)C(C)N1C(=O)c2ccccc2C1=O (configuration not stated),25µM*,-5%
COc1ccc(N(C(=O)c2ccccc2)S(=O)(=O)c2ccc3c(c2)n(C)c(=O)n3C)cc1,3%,0%
COc1ccc(Cn2c(CCC(=O)Nc3cccc(Cl)c3)nc3cccnc32)cc1,-2%,0%
O=C(c1ccccc1)c1c2c(cc3sc4ccccc4[n+]13)-c1cccc3cccc-2c13,25µM*,-23%
COc1ccc(NS(=O)(=O)c2cc(NC(=O)/C=C/c3cc(OC)ccc3OC)ccc2N2CCCCC2)cc1,6.3µM*,-2%
CCc1ccc(S(=O)(=O)c2nnn3c2nc(NCCc2ccccc2)c2sccc23)cc1,?,1%
CC(C)c1ccc2[nH]c(O)c(N=NC(=O)c3cccc(S(=O)(=O)N4CCCCC4)c3)c2c1,25µM*,-7%
CC(C)CCOC(=O)/C=C/c1ccccc1,-5%,6%
O=C(Cn1nnc(-c2ccccc2Cl)n1)N/N=C/c1ccc(-c2cccc(Cl)c2)o1,32µM*,-4%
CCOC(=O)C1=C(N)n2c(s/c(=C\c3ccco3)c2=O)=C(C(=O)OCC)C1c1ccco1 (configuration not stated),7.9µM*,-6%
O=C(Cc1nc2ccccc2[nH]1)N/N=C/c1ccccc1,7%,-4%
COc1ccc(OC)c(NC(=O)c2ccc3c(SCC(=O)O)c4c(nc3c2)CCCC4)c1,?,-8%
Cc1cn(C)c(CC(=O)NCc2cccc(Cl)c2)c1C(=O)O,-10%,1%
Cc1ccc(N2CCN(c3c(CN4CCCC4)c(=O)oc4ccccc34)CC2)c(C)c1,-29%,0%
Cc1ccc2ncc(C(=O)c3ccc(C)c(C)c3)c(S(=O)(=O)c3ccccc3)c2c1,-21%,-5%
S=C(c1ccc(-c2cccc(Cl)c2)o1)N1CCOCC1,-14%,-25%
Cc1ccc(NC(=O)CC2SC(=NCC3CCCO3)NC2=O)cc1Cl (configuration not stated),-5%,1%
COc1cc(OC)c2c(-c3cccc(-c4ccc(O)cc4)c3)cc(=O)oc2c1,?,0%
CCc1cccc(NC(=O)Cn2c(=O)n(CCC(=O)NCc3ccccc3Cl)c(=O)c3sccc32)c1,-19%,-3%
CCC(CC)C(=O)Nc1nnc(SCc2cc(=O)c3ccccc3[nH]2)s1,?,1%
COc1ccccc1NC(=O)c1ccccc1NC(=O)c1cc(Cl)ccc1NC(=O)c1ccco1,16µM*,-5%
COc1ccc(C(=O)COC(=O)C(Cc2c[nH]c3ccccc23)NC(=O)c2ccc(C(C)(C)C)cc2)cc1 (configuration not stated),13µM*,-1%
O=C(CC1SC(=NCCc2ccccc2)N(/N=C/c2cccs2)C1=O)Nc1ccc(Cl)cc1 (configuration not stated),13µM*,-6%
SMILES,Cruzain inh noDet,Cruzain Triton
O=C(CSc1nccn1Cc1ccccc1)Nc1ccc2c(c1)OCCO2,0%,-3%
O=C1CS(=O)(=O)C2(C(=O)N(Cc3ccc(F)cc3)c3ccccc32)N1c1cccc(C(F)(F)F)c1 (configuration not stated),?,-7%
O=C(/C=C(\O)c1ccccc1)c1ccccc1O,-15%,-6%
CCCCNC(=O)CC1Nc2cc(C)c(C)cc2NC1=O (configuration not stated),-2%,-7%
CCOc1ccccc1NC(=O)C(C)Sc1cc(-c2ccccc2)nc(C)n1 (configuration not stated),-6%,-7%
Cc1ccc(N2CC(NC(=O)Cc3ccc(F)cc3)CC2=O)cc1C (configuration not stated),-3%,4%
CCCn1c(C)cc(/C=C(\C#N)C(=O)OCC(=O)Nc2ccc(OC)c(Cl)c2)c1C,-12%,-10%
O=C(Nc1ncc(Cc2cc(Cl)ccc2Cl)s1)c1ccc([N+](=O)[O-])cc1,13µM*,4%
CCOC(=O)N1CCc2c(sc3c2c(=O)n(CCc2ccccc2)c(=O)n3Cc2ccc(C)cc2C)C1,-29%,1%
CCCCCn1c(N)c(-c2nc3ccccc3o2)c2c([N+](=O)[O-])nn(CC)c(=O)c21,10µM*,-5%
COc1ccccc1C(=O)Nc1ccc2oc(-c3cccc4c(Br)cccc34)nc2c1,1.3µM*,-4%
N#C/C(=C\c1ccc(Cl)cc1)c1nc2ccccc2[nH]1,2%,-5%

# Assay outcomes: PubChem, National Center for Advancing Translational Sciences (NCATS)
